# Measured values reported in ChEMBL document CHEMBL4513216, “Probing the Open Global Health Chemical Diversity Library for Multistage-Active Starting Points for Next-Generation Antimalarials” (ACS Infect Dis, 2020).
# In all, about 69,000 compounds went through this assay and about 8,600 (12%) showed an effect of 50% or more. Only a selection was taken, and strong results are over-represented in it overall.
# System: Plasmodium berghei
# Test: Screen against P. berghei liver stage (PbLuc), transformed with Luciferase, at 10uM
# Type: functional, HepG2
# Settings: tested at 10 uM
row,Structure (SMILES),INHIBITION [%]
1,c1cnc(N2CCO[C@H]3CN(CC4CC4)C[C@H]32)nc1,35.2
2,CC[C@@H](CO)Nc1cc(-c2cn[nH]c2)ncn1,50.1
3,O=S(=O)(NC1CCOC1)c1ccc(C(F)(F)F)nc1 (stereo not given),34.5
4,Cc1cc(CN(C)Cc2ncc(C(C)(C)C)o2)no1,-30.5
5,CC(=O)N1CCC2(CC1)CN(C(=O)[C@@H]1CSCN1)c1ccc(Cl)cc12,30.5
6,COc1ccc(-c2nc(CN3CCCS3(=O)=O)co2)cc1,-91.4
7,Cc1cnc(NC(=O)c2csc(NC3CCCC3)n2)s1,89.6
8,COc1c(C2CCCN2CC(=O)N2CCCCC2)c(C)nn1C (stereo not given),8.12
9,c1ccc(CN2CC[C@@H]3O[C@H](COCc4ccncc4)CC[C@@H]32)nc1,14.8
10,CCOCC1CN(C(=O)c2cc(C)oc2C)Cc2c1cnn2C (stereo not given),36.2
11,CO[C@@H]1CC[C@H]2[C@H]1OCCN2C(=O)C1CCOCC1,33
12,OC1(CNCCSc2ccccn2)CNCCOC1 (stereo not given),67.2
13,CN(CCCc1n[nH]c(N)c1C#N)C(=O)NC1CC1,23.6
14,CO[C@H]1CC[C@H]2[C@H]1OCCN2Cc1ccc(F)c(F)c1,22.4
15,COc1ccc(S(=O)(=O)N2CCC(Cn3ccnc3)CC2)cc1,8.46
16,N#Cc1c(C2CC2)cc(-c2ccc(O)cc2)nc1N,-14.9
17,Cc1cc(NC(=O)CC2(Cn3cnnn3)CCCCC2)nn1C,39.1
18,c1ccc(-c2cc(CNCCN3CCCC3)c3nnnn3c2)cc1,-5.71
19,NCCC(=O)N1CCC2(CC1)CN(C(=O)Cc1ccc(Cl)cc1)CCO2,64.8
20,CCC[C@@H]1CN(Cc2ccccc2OC(F)(F)F)C[C@H]1NC(C)=O,19.7
21,Cc1nc(CNC(=O)NC2CCN(c3cccc(Cl)c3)C2)no1 (stereo not given),56.3
22,OCCn1cc(CN2CCN(CCOc3ccccc3)CC2)cn1,37.5
23,CCOC(=O)c1nc(CC(=O)Nc2ccc3cc[nH]c3c2)no1,3.19
24,Cc1ncoc1C(=O)N1CCOC(CCCC(C)C)C1 (stereo not given),-7.81

row,Structure (SMILES),INHIBITION [%]
1,CN1CCN(C(=O)C2CCN(c3cccnn3)C2)CC1 (stereo not given),-18.9
2,Cc1ccc(N2CCC3(CCN(C(=O)C4CCOC4)CC3)CC2)nn1 (stereo not given),-45.8
3,Cc1nn(C)c(C)c1C1CCCN1CC(=O)N(C)c1nccs1 (stereo not given),5.91
4,Cn1nc(C(C)(C)C)cc1NC(=O)Cn1ccnc1,11.2
5,O=C1c2c(O)cc(O)cc2O[C@@H](c2ccc(O)cc2)[C@@H]1O,70.8
6,CC1CN(C(=O)NCc2cnn(-c3ccc(F)cc3F)c2)CCO1 (stereo not given),-2.55
7,Nc1cc(-c2c[nH]nc2C2CCCN2S(=O)(=O)c2ccccc2)ccn1 (stereo not given),39.1
8,O=C(c1ncccn1)N1CC[C@H]2OCC[C@@]2(COc2ccccn2)C1,-1.15
9,Cc1cnn(CC2CCCCN2C(=O)c2nccnc2N)c1 (stereo not given),-19.9
10,CCOC(=O)CN1C(=O)CN(S(C)(=O)=O)CCC(OC)c2ccccc21 (stereo not given),54.8
11,CCC(C(=O)NCCc1nc(C)cc(C(F)(F)F)n1)n1cccn1 (stereo not given),57
12,O=C(CCC(F)(F)F)N1CCCC(c2ncc[nH]2)C1 (stereo not given),-0.71
13,Cc1noc([C@@]23CCO[C@@H]2CCN(C(=O)c2ccsc2)C3)n1,-15.3
14,O=C(c1cnccn1)N1CCc2onc(CN3CCOCC3)c2C1,45.5
15,CCn1cc2c(n1)C(COCC1CC1)CN(c1ccc(C)nn1)C2 (stereo not given),41
16,COCCNC(=O)CN(C)C(C)c1nc(C)no1 (stereo not given),58.5
17,CSc1ccc(-c2nc(CN3CCC(NC(C)=O)CC3)c(C)o2)cc1,5.51
18,CC(=O)NCC(=O)N1Cc2cc(-c3cc[nH]n3)ccc2C1c1cnco1 (stereo not given),71.8
19,O=C(c1nsc(Cl)c1Cl)N1CCc2nc3sccc3c(=O)n2CC1,-14.1
20,Cc1cc(C[C@@H]2COC[C@H]2NCc2ccc(C(C)C)cc2)on1,28
21,O=C(c1ccco1)N1CCn2cc(CN3CCCC3)nc2C1,25.2
22,Cc1nc(CCNC(=O)NC2CCCN(c3ncccn3)C2)cs1 (stereo not given),8.03
23,CC(C)c1nnc2n1CCN(Cc1cc(Cl)c3c(c1)OCCO3)C2,10.1
24,Cc1n[nH]c(C)c1Sc1ccccc1NC(=O)CN1CCCC1,3.17

row,Structure (SMILES),INHIBITION [%]
1,CCc1cc(CN(C)Cc2nc(-c3sccc3C)oc2C)on1,1.37
2,CCCc1nc(CNc2nc(C)nc3oc(C)nc23)cs1,50.8
3,CCCC(=O)N1CCCCC1C(=O)Nc1ccc(-c2nnc[nH]2)cc1 (stereo not given),16.8
4,c1cc(CN2CC[C@@H]3CN(c4cnccn4)C[C@@H]3C2)ccn1,27.6
5,Cc1cc(C(=O)NCc2cccn2C)nn1C,9.55
6,COc1ccc(Cc2noc(-c3ccc(NC(C)CO)nc3)n2)cc1 (stereo not given),52.2
7,COc1ccc(CNc2c(C)cnc3c2c(=O)n(C)c(=O)n3C)cc1,9.79
8,COCC(=O)N1CCC2(CCC2NC(=O)c2ccn(C)c2)CC1 (stereo not given),41.6
9,CCOCC(=O)N1CCC(C)(c2nccs2)CC1,38.05
10,O=C(NCCCC(=O)N1CCN(CC2CC2)c2ccccc21)C1CC1,22.8
11,CN(C)CCN1C(=O)CC[C@@H]2[C@H]1CCN2Cc1cccc(C#N)c1,49.7
12,Cc1ccc(N2Cc3cnn(C)c3C(COCC3CC3)C2)nn1 (stereo not given),24.6
13,CC1CCC(n2cc3nc(N)[nH]cc-3c2=O)CC1 (stereo not given),-8.9
14,Cc1noc([C@@H]2CC[C@@H]3[C@@H](CCN3S(C)(=O)=O)O2)n1,-10.3
15,c1c[nH]c(CN2CCCC(Cc3ccc(NC4CCCC4)nn3)C2)n1 (stereo not given),-3.02
16,COCCN1C[C@@H](C)[C@@]2(COCCN(C(=O)c3cccc(C)n3)C2)C1,-10.5
17,CS(=O)(=O)c1cccc(C(N)c2ccc(F)cc2)c1 (stereo not given),-9.76
18,Cn1cc(CN2CCC(Cn3cc(-c4ccccc4)nn3)CC2)cn1,48.8
19,Cc1noc(C)c1CN1C[C@H](OCC(=O)N(C)C)[C@H]2OCCC[C@H]21,10.5
20,O=C(Cn1cccn1)Nc1ccc(N2CCOCC2)cc1,68.9
21,Cc1ccc(N2CCc3ncc(CNc4ccccn4)n3CC2)nn1,18.4
22,CSCCC(=O)N1C[C@H](Nc2ccnc(C)n2)[C@@H](C(C)C)C1,-15.5
